Shown are actives, neighbours in structure and some others; about 5.7% of the full set was active somewhere.
Myeloid diff MLP = compounds promoting myeloid differentiation. ER-HoxA9 myeloid progenitors, lysozyme-GFP differentiation, flow cytometry. calls only at 10 µM. 360,000 compounds, 1% hits;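 active = normalized GFP-positive differentiation at or above the plate's own cutoff, the solvent-only control mean plus 3 SD; inconclusive = no clear call, values can overlap the other calls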;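 also: cells exposed to compound for four days before flow analysis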
MPTP inh = inhibitors of mitochondrial permeability transition pore | 360,000 compounds, 1.4% hits | isolated mouse mitochondria, Ca2+ swelling absorbance, 30 min | AID 602449 | inhibition, % at 10 µM;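 active = inhibition of 50% or more, scaled per plate between neutral and stimulator controls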
NR3A LBD binder = NR3A (human) ligand-binding domain modulation | AID 1259313 | NR3A LBD differential scanning fluorimetry, Tm shift; 0% = protein alone, 100% = glycine-bound protein | 340,000 compounds, 2.5% hits | Tm shift relative to glycine control, % at 25 µM;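 active = melting temperature shift of at least 10% of the positive control shift, at one fixed dose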
rCAG RNA binder = r(CAG) repeat RNA binding | AID 651821 | 370,000 compounds, 1.3% hits | inhibition, % at 3 µM | TO-PRO-1 dye displacement fluorescence;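 active = inhibition above the plate cutoff, the mean of all test compounds on that plate plus 3 SD, cut at about 35% in these data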;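 also: higher means more dye released from RNA so lower well fluorescence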
FAS-TE inh = blocks the thioesterase domain of human fatty acid synthase; 360,000 compounds, 0.67% hits; inhibition, % at 15 µM; recombinant FAS-TE, OMFH fluorogenic substrate, fluorescence endpoint; P49327;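 active = compounds whose normalised, plate-corrected inhibition of enzyme fluorescence in the single-dose primary screen is 50% or more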
FAS-TE conf = confirmation of human fatty acid synthase thioesterase inhibitors; 2,300 compounds, 45% hits; recombinant FAS-TE, OMFH fluorogenic substrate, fluorescence; shares compounds with FAS-TE inh; inhibition, % at 15 µM; AID 624325;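 active = compounds inhibiting the enzyme by at least 50% at 15 µM in any one of the replicates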
Large screens that a line does not name were inactive (follow-up assays come after a bar, where shown).

N#C/C(=C\c1ccc(OCc2ccc(Cl)cc2)cc1)C(=O)Nc1cccc(C(=O)O)c1	FAS-TE inh 53 | FAS-TE conf inactive
O=C(N[C@H](C(=O)N1CCC[C@H]1C(=O)NC1CCCC1)C1CCCCC1)c1ccc(Cl)c(Cl)c1	none (no result: Myeloid diff MLP, MPTP inh, NR3A LBD binder, FAS-TE inh)
Cc1ccc(C)c(S(=O)(=O)ON2C(=O)c3ccccc3C2=O)c1	FAS-TE inh 83 | FAS-TE conf 88
COc1ccc(N(C(=O)CCl)C(C(=O)NCCc2ccccc2)c2cccs2)cc1Cl (stereo not drawn)	Myeloid diff MLP inconclusive, FAS-TE inh 64.2 | FAS-TE conf 33.3
O=C(CCc1nc2ccccc2c(=O)[nH]1)Nc1ccccc1N1CCCCC1	none (no result: NR3A LBD binder)
Cc1c(Br)c([N+](=O)[O-])nn1CCCC(=O)N1CCN(c2ccccc2)CC1	FAS-TE inh 54 | FAS-TE conf 43
CCOC(=O)C1=C(c2ccccc2)N=c2s/c(=C\c3cc(OC)c(OC)c(OC)c3)c(=O)n2C1c1cccs1 (stereo not drawn)	none
Cc1ccccc1CS(=O)(=O)c1ncc(Cl)c(C(=O)Nc2ccc(F)cc2)n1	Myeloid diff MLP inconclusive, FAS-TE inh 50 | FAS-TE conf inactive
O=C1COc2ccccc2C(c2nnnn2-c2ccc3ccccc3c2)N1C1CC1 (stereo not drawn)	none (no result: Myeloid diff MLP, MPTP inh, NR3A LBD binder, FAS-TE inh)
COc1ccc([N+](=O)[O-])cc1C(=O)Nc1ccc(Cc2ccncc2)cc1	FAS-TE inh 60.0 | FAS-TE conf 53.6
CCOc1ccc(CCN2C(=S)N([C@@H](Cc3ccccc3)CN3CCC[C@@H]3CN3C(=S)NC[C@@H]3Cc3ccc(O)cc3)C[C@@H]2CC(C)C)cc1	none (no result: NR3A LBD binder)
COc1ccc(NC(=O)/C(C#N)=C\c2cc(C)n(-c3ccc4c(c3)OCO4)c2C)cc1	FAS-TE inh 54.2 | FAS-TE conf inactive
O=C(/C=C/c1cccc([N+](=O)[O-])c1)NCCSCc1c(Cl)cccc1Cl	FAS-TE inh 65.3 | FAS-TE conf 53.5
O=C(O)c1n[nH]c2c1CC(C1CCCCC1)CC2 (stereo not drawn)	none
Cc1ccc(NC(=O)c2nc(S(=O)(=O)Cc3ccccc3)ncc2Cl)cc1	Myeloid diff MLP inconclusive
CC(=O)O[C@@H]1C[C@H]2C(C)(C)C(=O)C=C[C@]2(C)[C@H]2CC[C@@]3(C)[C@H](c4ccoc4)OC(=O)[C@H]4O[C@]43[C@@]21C	FAS-TE inh 51 | FAS-TE conf inactive
CCN(C(=O)COC(=O)c1ccccc1Nc1ccccc1)c1c(N)n(Cc2ccccc2)c(=O)[nH]c1=O	FAS-TE inh 77 | FAS-TE conf inactive
CCOC1=C2[C@@H](CN(S(=O)(=O)c3ccc(C)cc3)[C@H]2c2cccc3ccccc23)[C@H]2C(=O)N(C3CCCCC3)C(=O)[C@H]2C1	FAS-TE inh 67.4 (no result: NR3A LBD binder) | FAS-TE conf inactive
N/C(=N\OC(=O)CCC1CCCCC1)c1cccc([N+](=O)[O-])c1	FAS-TE inh 66.9 (no result: rCAG RNA binder) | FAS-TE conf 66.4
Brc1ccc2nc(-c3ccc(CN4CCC5(CC4)CNc4ccccc45)cc3)c(-c3ccccc3)nc2c1	none (no result: Myeloid diff MLP, MPTP inh, NR3A LBD binder, FAS-TE inh)
Cc1ccc(NC(=O)c2cc(S(=O)(=O)N(C)C)ccc2N2CCCC2)cc1F	FAS-TE inh 51 | FAS-TE conf 58
Nc1[nH]c(C(=O)c2ccccc2)c(-c2ccc(Cl)cc2)c1C(=O)c1c[nH]c2cc(F)ccc12	none (no result: Myeloid diff MLP, MPTP inh, NR3A LBD binder, FAS-TE inh)
O=C1OCCN1C(=O)[C@H]1[C@H](c2ccccc2)C(c2ccccc2)=NN1c1ccc(Br)cc1	FAS-TE inh 90.3 | FAS-TE conf inactive
COC(=O)c1ccccc1NC(=S)N(Cc1ccc2c(c1)OCO2)Cc1cc2ccc(C)cc2[nH]c1=O	FAS-TE inh 79.4 | FAS-TE conf inactive
O=C(NN1C(=O)C2C(c3ccccc3)C=CC(c3ccccc3)C2C1=O)c1cccc(Br)c1 (stereo not drawn)	NR3A LBD binder 20.0, FAS-TE inh 53.8 | FAS-TE conf 45.4
Cc1ccc(NC(=S)N=Nc2c(O)n(C)c3ccc(S(=O)(=O)N4CCOCC4)cc23)cc1C	FAS-TE inh 73 | FAS-TE conf inactive
CCN(c1ccccc1)S(=O)(=O)c1cccc(C(=O)OCc2nc3sc(C)c(C)c3c(=O)[nH]2)c1	FAS-TE inh 52 | FAS-TE conf inactive
COc1ccc(Nc2nc(NN)nc(Nc3ccc(OC)cc3)n2)cc1	none
Cc1ccccc1C(=O)N(C)[C@H]1C[C@H]2c3[nH]c4c(-c5ccccc5)cccc4c3CCN2C(=O)[C@H]1[C@H](C)O	none (no result: Myeloid diff MLP, MPTP inh, NR3A LBD binder, FAS-TE inh)
O=C(N[C@H](C(=O)N1CCC[C@H]1C(=O)NCCc1ccccc1Cl)c1ccccc1)c1cccs1	none (no result: Myeloid diff MLP, MPTP inh, NR3A LBD binder, FAS-TE inh)
COc1ccccc1Cc1c(-c2ccc(OC)c(OC)c2)nc2ccc(Br)cn12	none (no result: NR3A LBD binder)
CCOC(=O)[C@@]12CCCC=C1N(CCc1ccc(Cl)cc1)C(=O)[C@H]2CC(=O)NCc1cccs1	none (no result: Myeloid diff MLP, MPTP inh, NR3A LBD binder, FAS-TE inh)
COc1ccccc1NS(=O)(=O)c1cc(NC(=O)c2ccc3ccccc3n2)ccc1Cl	FAS-TE inh 65 | FAS-TE conf inactive
COC(=O)[C@]1(Cc2ccccc2)N[C@H](CN(C)S(=O)(=O)c2ccc(C(C)(C)C)cc2)[C@@H]2C(=O)N(Cc3ccccc3)C(=O)[C@@H]21	FAS-TE inh 55.0 | FAS-TE conf inactive
COc1ccccc1OCCOCCOc1ccccc1Cl	none
COCC(C)NC(=O)c1nn(Cc2ccccc2)c(=O)c2ccccc12 (stereo not drawn)	none
Cc1ccccc1-n1c(SCC(=O)NC2CC2)nc2ccccc2c1=O	none (no result: NR3A LBD binder)
CCOC(=O)c1sc(N2C(=O)C(O)=C(C(=O)c3ccc(C)o3)C2c2ccc(OC)c(OC)c2)nc1C (stereo not drawn)	none
O=c1[nH]c(-c2ccccc2)cn1C1CCN(Cc2ccc(-c3nc4ccc(Br)cc4nc3-c3ccccc3)cc2)CC1	none (no result: Myeloid diff MLP, MPTP inh, NR3A LBD binder, FAS-TE inh)
O=c1oc(-c2ccccc2Br)nc2ccccc12	FAS-TE inh 61 | FAS-TE conf 53
O=C(NC(=S)Nc1ccc(-c2ccccc2)cc1)c1ccccc1	none
Cc1ccc(S(=O)(=O)ON2C(=O)c3cccc4cccc(c34)C2=O)cc1	none
O=C1[C@H]2[C@@H](c3ccc(F)cc3)N3C(=O)N(c4ccccc4)C(=O)[C@@]3(Cc3ccccc3)[C@H]2C(=O)N1C1CCCCC1	FAS-TE inh 59 | FAS-TE conf 36
N#C/C(=N\Nc1ccccc1)C(N)=S	none
CC(C)(C)SCCNC(=O)/C=C/c1cccc([N+](=O)[O-])c1	FAS-TE inh 72.2 | FAS-TE conf 62.2
C/C(=N\Nc1ccc(C(F)(F)F)cn1)c1ccc(S(=O)(=O)NCc2ccco2)cc1	none
CCN1C(=O)[C@H]2[C@@H](c3ccc(-c4cccc(Cl)c4)cc3)N[C@@](CC(C)C)(C(=O)OC)[C@H]2C1=O	FAS-TE inh 52 | FAS-TE conf inactive
Cn1cnnc1SC1CCCCC1NS(=O)(=O)c1ccccc1 (stereo not drawn)	none
O=C(Nc1nc2c(s1)CN(Cc1ccccc1)CC2)C1CCC1	none
Cc1ccc(NC(=O)N(Cc2ccc3c(c2)OCO3)Cc2cc3cc4c(cc3[nH]c2=O)OCCO4)cc1	FAS-TE inh 75.1 | FAS-TE conf inactive
COc1cc(Nc2cc(C)n(-c3ccc(Cl)c(OC)c3)c(=O)c2)ccc1Cl	none (no result: Myeloid diff MLP, MPTP inh, NR3A LBD binder, FAS-TE inh)
CCOC(=O)c1cc2c(=Cc3ccc(N(C)C)cc3)c3ccccc3n2[n+]1C	FAS-TE inh 62 (no result: Myeloid diff MLP) | FAS-TE conf 61

Screening data deposited in PubChem by several laboratories.
